Sensor-assay potency score (higher = more potent) data for 39 sequences are collected here from the OligoGym collection.
Note: reference of the scale not given here.

The first assay addresses CTLA4. Put plainly: pooled miR-30 sensor sort-seq; sequence = guide strand. Particulars: shRNA.
For TAAATCTGGGTTCCGTTGCCTA, the sensor-assay potency score (higher = more potent) is -0.995.

In the case of TTGCAGATGTAGAGTCCCGTGT, the sensor-assay potency score (higher = more potent) is -0.673.

Take TTTGCTCAAAGAAACAGCTGTG: the sensor-assay potency score (higher = more potent) worked out at 0.483.

With TTTTGCTCAAAGAAACAGCTGT, the sensor-assay potency score (higher = more potent) was 0.613.

For the sequence TGGATCAATTACATAAATCTGG, the sensor-assay potency score (higher = more potent) is -0.489.

In turn, ATCAATTACATAAATCTGGGTT came in with a sensor-assay potency score (higher = more potent) of -0.149.

The sequence TTACATAAATCTGGGTTCCGTT registered a sensor-assay potency score (higher = more potent) of -0.355.

In turn, TTCTTTAGCATTTTGCTCAAAG returned a sensor-assay potency score (higher = more potent) of -0.747.

On to TTAGCAATTACATAAATCTGGG, for which the sensor-assay potency score (higher = more potent) was -0.222.

On to TTGGATAGTGAGGTTCACTTGA, for which the sensor-assay potency score (higher = more potent) was found to be 0.333.

A further assay concerns the target CTNNAL1. Described as above. Particulars: shRNA.
The sequence TTCAGCAGCAGAAATTATCTGT registered a sensor-assay potency score (higher = more potent) of 0.229.

Turning to TTGTTTTCTTGCTTTGAGCTTG, the sensor-assay potency score (higher = more potent) is 0.085.

In the case of TTGTCTTCGTAATACACTTGTC, the sensor-assay potency score (higher = more potent) is -0.611.

For the sequence TCGACAGGTCTCAACAAGCTGC, the sensor-assay potency score (higher = more potent) is -0.481.

Consider TAGTTGATGAATTAAATCCTGG, for which the sensor-assay potency score (higher = more potent) was -0.667.

The sequence TTGAACACTGGAAGTAAGCTTT had a sensor-assay potency score (higher = more potent) of 0.00936.

Sequence TTCATTAAGACTGTGACTGATT had a sensor-assay potency score (higher = more potent) of 0.0876.

The sequence TTGTAACTGAGACCCATCCGTT had a sensor-assay potency score (higher = more potent) of -0.457.

Sequence TTCATTTCCAAATTGACTGAAT displayed a sensor-assay potency score (higher = more potent) of 0.0043.

Consider TTTCTTGATGTTATTATCTGTT, for which the sensor-assay potency score (higher = more potent) is -0.648.

In turn, TTATTTGTAACTGAGACCCATC showed a sensor-assay potency score (higher = more potent) of -0.547.

Turning to ATTTTGTCTATCTCCACTCAGA, the sensor-assay potency score (higher = more potent) was -0.843.

For another assay, the target named is CTNNBIP1. Described as above. Particulars: shRNA.
For CTGAATGTACATCTCCTCCGGA, the sensor-assay potency score (higher = more potent) was -0.773.

TTCTGCTGAATGTACATCTCCT registered a sensor-assay potency score (higher = more potent) of -0.0119.

In the case of TCTGCTGAATGTACATCTCCTC, the sensor-assay potency score (higher = more potent) was -0.574.

For ATCTCCTCCGGACTCTTCCCGG, the sensor-assay potency score (higher = more potent) was -1.21.

Sequence TTGATATCAGCAGAACACCTGC came in with a sensor-assay potency score (higher = more potent) of -0.0972.

For TGATCCCATCTTCCGCAGCATG, the sensor-assay potency score (higher = more potent) is -1.86.

The sequence TCTCCTCCGGACTCTTCCCGGG had a sensor-assay potency score (higher = more potent) of -0.954.

Turning to TGAATGTACATCTCCTCCGGAC, the sensor-assay potency score (higher = more potent) is -0.75.

TTGACCACCCCTGCATAGGTGC displayed a sensor-assay potency score (higher = more potent) of -1.01.

As to TCGGACCTTCTGCTGAATGTAC, the sensor-assay potency score (higher = more potent) was -1.3.

Sequence ATAGGTGCGCAGGAACTCCTCC yielded a sensor-assay potency score (higher = more potent) of -0.215.

The sequence TGGCTGTCAGGTTTGATCCCAT showed a sensor-assay potency score (higher = more potent) of -0.741.

A further assay addresses CTNNBL1. Described as above. The note with it: shRNA.
Consider TGAACTTCTCTGGATTGTCTGG, for which the sensor-assay potency score (higher = more potent) is -0.725.

TTAAACACGGATAACTGCTGAA: the sensor-assay potency score (higher = more potent) is -0.397.

Regarding TGTATTATCGTGTCCGAGCAAG, the sensor-assay potency score (higher = more potent) was -1.35.

Sequence TACAGCATTCAGCTCCACCAGA yielded a sensor-assay potency score (higher = more potent) of -0.685.

In turn, TACTCCTTGATGATATGCCTGA yielded a sensor-assay potency score (higher = more potent) of -0.148.
